Assay results reported in PubChem BioAssay.
The source made the active and inactive calls.

What was measured:
[1] = small molecules captured by biotinylated probe aFSTL3 – biochemical, small-molecule microarray, fluorescence 635/667, stem cell growth factor project, primary screen (AID 1064); conditions: higher = more signal;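 further: measures binding of the biotinylated anti-FSTL3 antibody to printed compounds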
[2] = binders from COS7 lysate, DM2A8 probe, primary screen, torsin A project, cell lysate, small-molecule microarray, fluorescence 635/667 (AID 1065); conditions: higher = more signal, COS7 lysate expressing mutant human TOR1A
[3] = small molecules captured by biotinylated probe aFGF2 – biochemical, small-molecule microarray, fluorescence 635/667, stem cell growth factor project, primary screen (AID 1067); conditions: higher = more signal;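 further: measures binding of biotinylated aFGF2 protein to printed compounds on slides; z-score merges feature fluorescence and signal-to-noise across triplicate slides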
[4] = small molecules captured by biotinylated probe aFGF10 – biochemical, small-molecule microarray, fluorescence 635/667, stem cell growth factor project, primary screen (AID 1071); conditions: higher = more signal;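 further: score merges 667 nm spot intensity and signal to noise from triplicate slides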
[5] = target: Neurogenic locus notch homolog protein 2 (Homo sapiens) (UniProt Q04721); experiment: small molecules binding Notch2 protein – biochemical, small-molecule microarray, 635 nm fluorescence, stem cell growth factors, primary screen (AID 1073); conditions: higher = more signal
[6] = target: Pro-neuregulin-1, membrane-bound isoform (Homo sapiens) (UniProt Q02297); experiment: small molecules binding neuregulin-1 protein – biochemical, small-molecule microarray, fluorescence 635/667, psychiatric disease protein project, primary screen (AID 1075); conditions: NRG1 binding, 635 nm fluorescence, higher = more signal;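 further: score combines 667 nm spot fluorescence with signal to noise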
[7] = system: Neuregulin-1 EGF-like domain; experiment: small molecules binding NRG1 EGF domain – biochemical, small-molecule microarray, 635 nm fluorescence, primary screen (AID 1081); conditions: higher = more signal;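 further: binding of the protein to compounds printed on small-molecule microarray slides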
[8] = FRG1 expression reporter modulators in myotubes – cell-based, C2C12 myotubes, firefly/Renilla luciferase, luminescence, FRG1 inhibition for FSHD, primary screen (AID 1084); conditions: FRG1 promoter luciferase, higher = more signal, called active from +8 up or from −8 down
[9] = small molecules captured by biotinylated probe aFST – biochemical, small-molecule microarray, fluorescence 635/667, stem cell growth factor project, primary screen (AID 1086); conditions: higher = more signal;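 further: score merges 667 nm fluorescence with signal-to-noise of each printed compound spot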
[10] = binders of probe aHhip on microarray, primary screen, stem cell growth factor project, biochemical, small-molecule microarray, fluorescence 635/667 (AID 1087); conditions: higher = more signal;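 further: score merges spot fluorescence at 667nm with spot signal to noise ratio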
[11] = system: PRMT1 (protein arginine N-methyltransferase 1); experiment: small molecules binding arginine methyltransferase PRMT1 – biochemical, small-molecule microarray, 635 nm fluorescence, primary screen (AID 1088); conditions: higher = more signal;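 further: binding of Prmt1 protein to compounds spotted on small-molecule microarray slides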
[12] = growth effects on S. cerevisiae YJM789 – YJM789 clinical isolate, OD600, 24 h, basal, primary screen (AID 1089); conditions: higher = more signal, called active from +8 up or from −8 down;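 further: growth of clinical yeast isolate S. cerevisiae YJM 789 seeded 1000 cells per well; test concentration not given here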
[13] = S. pombe growth modifiers, basal conditions – strain 972, OD600, 24 h, no modulator, primary screen (AID 1090);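 further: basal condition with compound alone and no growth modifier present; test concentration not given here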; conditions: S. pombe 972 growth, higher = more signal, called active from +8 up or from −8 down
[14] = budding yeast growth modifiers under rapamycin – strain BY4716, OD600, 96 h, primary screen (AID 1091); further: test concentration not given here; conditions: S. cerevisiae BY4716 + rapamycin, higher = more signal, called active from +8 up or from −8 down
[15] = target: Torsin-1A-interacting protein 2 (Homo sapiens) (UniProt Q8NFQ8); experiment: small molecules binding lysate-expressed LULL1 – cell lysate, human LULL1 lysate, 635/667 nm fluorescence, primary screen (AID 1092); conditions: small-molecule microarray, hLULL1 lysate binding, 635 nm fluorescence; higher = more signal;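 further: probe is lysate of COS7 cells overexpressing human LULL1; score merges per-feature 667 nm fluorescence with signal-to-noise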
[16] = optical density change of DRC41 E. coli – strain DRC41, OD650, 24 h, E. coli filamentation project, primary screen (AID 1093);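 further: MC1000 strain lacking acrAB efflux and sulA so SOS filamentation is blocked; test concentration not given here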; conditions: E. coli DRC41 growth, higher = more signal, called active from +8 up or from −8 down
[17] = probe aLefty2 binding to arrayed compounds – biochemical, biotinylated probe, 635/667 nm fluorescence, primary screen (AID 1094); conditions: small-molecule microarray, higher = more signal;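 further: score merges spot fluorescence near 667 nm with spot signal-to-noise ratio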
[18] = system: Noggin (protein binding on small-molecule microarray); experiment: small molecules binding Noggin protein – biochemical, 635/667 nm fluorescence, primary screen (AID 1095); conditions: 635 nm fluorescence, higher = more signal;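 further: score merges 667 nm feature fluorescence with signal to noise over triplicate slides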
[19] = target: Neurogenic locus notch homolog protein 3 (Homo sapiens) (UniProt Q9UM47); experiment: small molecules binding NOTCH3 protein – biochemical, 635/667 nm fluorescence, primary screen (AID 1096); conditions: small-molecule microarray, 635 nm fluorescence, higher = more signal
[20] = probe aEGFR binding to arrayed compounds – biochemical, biotinylated probe, 635/667 nm fluorescence, primary screen (AID 1097); conditions: small-molecule microarray, higher = more signal;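 further: probe is a biotinylated anti-EGFR antibody binding compounds printed on slides; score combines fluorescence near 667 nm and signal to noise of each spot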

Sequence of Neurogenic locus notch homolog protein 3 (Homo sapiens) (Q9UM47 whole entry, looked up): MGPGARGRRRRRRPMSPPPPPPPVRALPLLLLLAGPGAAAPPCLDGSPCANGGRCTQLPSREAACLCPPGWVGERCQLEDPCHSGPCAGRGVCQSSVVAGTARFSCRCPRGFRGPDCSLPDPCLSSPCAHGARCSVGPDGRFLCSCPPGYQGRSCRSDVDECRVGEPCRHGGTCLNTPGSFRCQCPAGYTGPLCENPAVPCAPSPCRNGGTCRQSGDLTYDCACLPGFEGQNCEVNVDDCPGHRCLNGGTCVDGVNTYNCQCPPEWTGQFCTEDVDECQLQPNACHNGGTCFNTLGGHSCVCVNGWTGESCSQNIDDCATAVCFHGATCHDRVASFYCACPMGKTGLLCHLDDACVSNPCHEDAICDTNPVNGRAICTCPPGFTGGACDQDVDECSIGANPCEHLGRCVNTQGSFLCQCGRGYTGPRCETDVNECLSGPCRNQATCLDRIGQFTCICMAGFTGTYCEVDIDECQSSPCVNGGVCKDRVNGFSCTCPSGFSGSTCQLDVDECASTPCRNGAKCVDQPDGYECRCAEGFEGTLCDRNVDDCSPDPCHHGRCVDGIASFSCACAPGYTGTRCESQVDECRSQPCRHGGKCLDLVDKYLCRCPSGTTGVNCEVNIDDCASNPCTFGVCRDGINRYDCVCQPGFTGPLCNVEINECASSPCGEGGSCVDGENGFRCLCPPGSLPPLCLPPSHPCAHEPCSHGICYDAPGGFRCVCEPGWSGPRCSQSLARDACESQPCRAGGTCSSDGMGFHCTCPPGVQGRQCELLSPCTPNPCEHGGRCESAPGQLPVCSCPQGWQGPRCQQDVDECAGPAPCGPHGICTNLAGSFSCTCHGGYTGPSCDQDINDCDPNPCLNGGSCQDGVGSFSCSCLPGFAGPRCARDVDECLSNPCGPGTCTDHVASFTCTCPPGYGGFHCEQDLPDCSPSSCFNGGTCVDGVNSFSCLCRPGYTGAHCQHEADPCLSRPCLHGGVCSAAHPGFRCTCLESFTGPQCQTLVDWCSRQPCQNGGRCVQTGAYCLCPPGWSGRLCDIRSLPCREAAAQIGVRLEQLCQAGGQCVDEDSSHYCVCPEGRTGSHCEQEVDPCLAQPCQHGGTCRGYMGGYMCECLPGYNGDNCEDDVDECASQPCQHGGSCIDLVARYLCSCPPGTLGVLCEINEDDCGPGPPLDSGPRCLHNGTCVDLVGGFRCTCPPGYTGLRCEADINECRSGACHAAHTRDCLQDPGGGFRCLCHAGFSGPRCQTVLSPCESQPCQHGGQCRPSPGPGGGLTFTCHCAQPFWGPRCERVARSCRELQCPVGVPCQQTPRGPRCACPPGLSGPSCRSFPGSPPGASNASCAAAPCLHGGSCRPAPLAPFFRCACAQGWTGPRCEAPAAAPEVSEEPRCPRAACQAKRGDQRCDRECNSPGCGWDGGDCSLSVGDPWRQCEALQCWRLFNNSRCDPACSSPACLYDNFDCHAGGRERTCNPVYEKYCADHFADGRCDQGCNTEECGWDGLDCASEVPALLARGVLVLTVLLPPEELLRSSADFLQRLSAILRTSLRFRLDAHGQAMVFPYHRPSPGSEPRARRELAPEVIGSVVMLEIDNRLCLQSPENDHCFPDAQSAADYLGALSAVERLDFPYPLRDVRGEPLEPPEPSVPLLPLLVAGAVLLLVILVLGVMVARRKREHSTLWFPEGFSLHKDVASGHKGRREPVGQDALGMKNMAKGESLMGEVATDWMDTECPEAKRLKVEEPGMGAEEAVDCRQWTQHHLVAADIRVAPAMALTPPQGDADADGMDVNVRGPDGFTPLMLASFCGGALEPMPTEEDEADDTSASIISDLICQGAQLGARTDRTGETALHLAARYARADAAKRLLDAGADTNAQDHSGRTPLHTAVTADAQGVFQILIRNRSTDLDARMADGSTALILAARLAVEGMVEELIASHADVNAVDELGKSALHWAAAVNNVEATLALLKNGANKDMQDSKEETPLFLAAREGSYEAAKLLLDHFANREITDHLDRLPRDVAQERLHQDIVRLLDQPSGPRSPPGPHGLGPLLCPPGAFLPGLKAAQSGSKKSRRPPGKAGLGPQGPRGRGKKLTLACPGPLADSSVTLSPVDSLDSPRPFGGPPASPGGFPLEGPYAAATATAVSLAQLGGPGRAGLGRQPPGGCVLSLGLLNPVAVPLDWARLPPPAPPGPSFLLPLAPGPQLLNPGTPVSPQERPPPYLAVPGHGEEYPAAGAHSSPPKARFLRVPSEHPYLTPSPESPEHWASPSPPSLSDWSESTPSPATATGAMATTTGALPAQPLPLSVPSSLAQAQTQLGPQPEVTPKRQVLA
Sequence of Neurogenic locus notch homolog protein 2 (Homo sapiens) (Q04721 whole entry, looked up, canonical isoform): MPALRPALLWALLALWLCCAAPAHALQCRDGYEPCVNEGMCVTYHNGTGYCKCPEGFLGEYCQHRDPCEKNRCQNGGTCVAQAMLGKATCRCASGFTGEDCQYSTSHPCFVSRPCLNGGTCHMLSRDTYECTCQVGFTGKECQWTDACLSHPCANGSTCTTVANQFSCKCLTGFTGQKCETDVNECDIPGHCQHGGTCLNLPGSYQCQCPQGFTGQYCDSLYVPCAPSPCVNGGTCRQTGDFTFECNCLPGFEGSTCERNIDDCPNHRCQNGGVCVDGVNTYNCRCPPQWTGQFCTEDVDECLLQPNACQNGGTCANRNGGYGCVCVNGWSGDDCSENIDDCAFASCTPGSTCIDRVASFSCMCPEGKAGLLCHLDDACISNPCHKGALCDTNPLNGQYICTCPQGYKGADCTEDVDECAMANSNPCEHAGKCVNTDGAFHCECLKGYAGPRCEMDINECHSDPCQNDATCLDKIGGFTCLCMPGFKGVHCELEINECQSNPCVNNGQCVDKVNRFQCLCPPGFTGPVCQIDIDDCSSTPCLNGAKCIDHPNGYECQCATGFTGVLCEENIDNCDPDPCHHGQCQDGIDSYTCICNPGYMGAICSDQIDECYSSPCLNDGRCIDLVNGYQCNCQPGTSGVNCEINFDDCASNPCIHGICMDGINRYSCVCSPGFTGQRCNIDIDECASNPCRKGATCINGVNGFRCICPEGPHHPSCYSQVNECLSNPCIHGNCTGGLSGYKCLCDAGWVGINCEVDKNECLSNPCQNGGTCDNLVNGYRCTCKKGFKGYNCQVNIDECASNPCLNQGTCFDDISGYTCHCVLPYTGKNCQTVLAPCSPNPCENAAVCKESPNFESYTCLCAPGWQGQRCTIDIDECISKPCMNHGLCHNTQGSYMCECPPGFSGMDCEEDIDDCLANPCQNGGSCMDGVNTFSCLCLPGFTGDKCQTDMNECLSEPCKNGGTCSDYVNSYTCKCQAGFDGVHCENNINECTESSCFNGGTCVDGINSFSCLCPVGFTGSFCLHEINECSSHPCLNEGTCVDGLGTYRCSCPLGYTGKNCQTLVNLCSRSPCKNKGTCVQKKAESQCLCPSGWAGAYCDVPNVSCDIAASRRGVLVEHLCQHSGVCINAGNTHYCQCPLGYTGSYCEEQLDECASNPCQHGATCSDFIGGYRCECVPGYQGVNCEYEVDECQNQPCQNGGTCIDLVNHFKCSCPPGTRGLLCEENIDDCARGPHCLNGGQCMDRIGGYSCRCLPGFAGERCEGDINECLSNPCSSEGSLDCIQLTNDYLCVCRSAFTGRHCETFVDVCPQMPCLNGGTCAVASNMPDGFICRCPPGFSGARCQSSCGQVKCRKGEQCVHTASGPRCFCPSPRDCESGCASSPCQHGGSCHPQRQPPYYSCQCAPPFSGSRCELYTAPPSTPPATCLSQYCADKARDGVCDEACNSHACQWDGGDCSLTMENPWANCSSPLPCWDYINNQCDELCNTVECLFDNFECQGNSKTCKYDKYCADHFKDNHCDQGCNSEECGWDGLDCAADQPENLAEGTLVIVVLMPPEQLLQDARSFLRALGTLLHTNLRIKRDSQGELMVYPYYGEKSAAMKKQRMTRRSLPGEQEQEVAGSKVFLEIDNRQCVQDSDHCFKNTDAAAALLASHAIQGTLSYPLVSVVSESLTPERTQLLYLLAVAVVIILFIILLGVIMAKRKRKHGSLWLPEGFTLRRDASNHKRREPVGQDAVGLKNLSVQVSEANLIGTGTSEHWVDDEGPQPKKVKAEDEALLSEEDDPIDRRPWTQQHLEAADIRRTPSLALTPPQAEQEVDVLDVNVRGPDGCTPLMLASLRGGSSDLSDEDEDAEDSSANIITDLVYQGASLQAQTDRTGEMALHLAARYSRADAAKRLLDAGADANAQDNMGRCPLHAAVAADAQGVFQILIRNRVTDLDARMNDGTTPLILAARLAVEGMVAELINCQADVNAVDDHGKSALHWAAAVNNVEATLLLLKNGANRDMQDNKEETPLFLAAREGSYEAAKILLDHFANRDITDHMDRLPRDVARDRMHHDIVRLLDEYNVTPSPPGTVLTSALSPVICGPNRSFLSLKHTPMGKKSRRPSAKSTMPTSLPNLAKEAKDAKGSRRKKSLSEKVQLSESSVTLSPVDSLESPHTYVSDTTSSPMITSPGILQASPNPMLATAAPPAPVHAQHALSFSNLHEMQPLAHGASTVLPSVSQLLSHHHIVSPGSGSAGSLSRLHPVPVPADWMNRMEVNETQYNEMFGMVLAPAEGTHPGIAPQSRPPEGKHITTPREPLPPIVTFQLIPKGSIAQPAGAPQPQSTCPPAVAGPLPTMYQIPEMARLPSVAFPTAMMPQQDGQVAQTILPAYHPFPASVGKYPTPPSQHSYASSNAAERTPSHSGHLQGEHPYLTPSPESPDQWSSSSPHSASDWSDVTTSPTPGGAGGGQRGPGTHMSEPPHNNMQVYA

Row | SMILES | composite z-score [1] | composite z-score [2] | composite z-score [3] | composite z-score [4] | composite z-score [5] | composite z-score [6] | composite z-score [7] | z-score [8] | composite z-score [9] | composite z-score [10] | composite z-score [11] | z-score [12] | z-score [13] | z-score [14] | composite z-score [15] | z-score [16] | composite z-score [17] | composite z-score [18] | composite z-score [19] | composite z-score [20]
1 | CC(C)CNC(=O)[C@@]1(c2ccc([N+](=O)[O-])cc2)CC(=O)N(CC23CC4CC(CC(C4)C2)C3)[C@@H]1c1ccc(CO)cc1 | 0.158 | 1.83 | 0.0201 | 0.39 | 0.994 | 0.65 | 1.19 | -2.51 (inactive) | -0.0554 | 0.075 | 1.52 | -1.73 (inactive) | -1.1 (inactive) | 0.226 (inactive) | 2.14 | 2.86 (inactive) | 0.0054 | 0.661 | 0.708 | -0.0897
2 | COC(=O)c1ccc(OC)c(/C=C\CC(OC(C)=O)c2ccccc2)c1 (stereo not given) | 0.428 | -0.284 | -0.138 | 0.229 | 1.2 | 0.993 | 0.971 | -1.21 (inactive) | -0.405 | 0.206 | 0.31 | -1.71 (inactive) | -1.34 (inactive) | -0.0987 (inactive) | 0.879 | 0.759 (inactive) | -0.208 | 0.0928 | 0.275 | -0.115
3 | CCCC[C@H]1OB(O)C[C@H]2C1=C(C)C[C@H]1C(=O)N(Cc3ccccc3)C(=O)[C@H]12 | -0.573 | 0.383 | 0.0171 | 0.951 | 0.316 | 0.421 | 0.795 | 0.758 (inactive) | 0.267 | 0.312 | 0.705 | -0.482 (inactive) | -1.33 (inactive) | -1.04 (inactive) | 0.342 | 1.75 (inactive) | -0.102 | 0.919 | 0.666 | 0.0215
4 | Cc1ccc([C@H]2[C@H](C(=O)O)[C@H](Sc3ccccc3)[C@@H](C(C)C)N2S(=O)(=O)c2ccc(C)cc2)cc1 | -0.182 | -0.126 | 0.167 | 0.307 | 1.49 | 1.78 | 0.945 | -2.58 (inactive) | 1.31 | -0.226 | 1.03 | -0.611 (inactive) | -0.0319 (inactive) | -0.993 (inactive) | 3.03 | -1.69 (inactive) | 0.179 | 0.0176 | 1.13 | -0.0679
5 | CCCNC(=O)[C@@]1(c2ccc([N+](=O)[O-])cc2)CC(=O)N(CC23CC4CC(CC(C4)C2)C3)[C@@H]1c1ccc(CO)cc1 | -0.271 | 0.515 | 0.0422 | 0.303 | 0.143 | 0.582 | 0.791 | -1.75 (inactive) | 1.13 | 0.358 | 0.89 | -0.057 (inactive) | -0.403 (inactive) | 4.67 (inactive) | 0.907 | 0.156 (inactive) | 0.164 | 0.701 | 0.305 | 0.105
6 | COCCOC(=O)N1C(=O)[C@@]2(c3cc(C#CCNC(N)=O)ccc31)[C@H](c1ccc(OCCO)cc1)N1[C@H](c3ccccc3)[C@H](c3ccccc3)OC(=O)[C@H]1[C@@H]2C(=O)N1CCc2cc(OC)c(OC)cc2C1 | 0.187 | -0.0389 | -0.051 | 0.164 | 0.638 | 0.156 | 0.371 | 1.08 (inactive) | 0.883 | 0.327 | 0.993 | 1.46 (inactive) | 1.41 (inactive) | 4.56 (inactive) | 0.816 | 0.196 (inactive) | -0.0555 | 1.04 | 0.983 | -0.0007
7 | C=CC[C@@H](OC(=O)Nc1ccc(OC)cc1)c1ccc(O)c2ccccc12 | -0.316 | 0.129 | -0.0364 | 0.224 | 0.746 | 0.263 | 1.08 | 6.38 (inactive) | 0.56 | -0.0296 | 1.28 | -23.6 (active) | -19.6 (active) | -1.31 (inactive) | 2.28 | 1.05 (inactive) | -0.142 | 1.46 | 1.05 | 0.0225
8 | CCCCC=C[C@@H](NC(=O)c1ccc(C(=O)OC)cc1)c1ccccc1 | 0.026 | 0.0108 | -0.116 | 0.213 | 1.31 | 0.919 | 0.903 | 1.86 (inactive) | 0.474 | -0.189 | 1.29 | -0.381 (inactive) | -1.22 (inactive) | 0.771 (inactive) | 2.46 | -0.894 (inactive) | 0.145 | 0.454 | 1.02 | -0.0936
9 | CS(=O)(=O)CCOC(=O)C1=CC(CCCO)=CC(c2cccs2)N(Cc2cc3c(cc2Br)OCO3)C=C1C(=O)OCCS(C)(=O)=O (stereo not given) | -0.281 | 0.24 | 0.0737 | 0.517 | 1.5 | 1.88 | 1.31 | -1.91 (inactive) | 0.827 | 0.463 | 1.56 | 0.187 (inactive) | -1.16 (inactive) | -0.919 (inactive) | 2.82 | 0.734 (inactive) | -0.0379 | 0.91 | 1.06 | 0.0503
10 | COc1ccc(C(=O)Nc2cccc(CN3C(=O)[C@]4(O[C@H](CC(=O)N5CCC[C@H]5CO)[C@@H]([Si](C)(C)c5ccc(OC)cc5)[C@@H]4C)c4ccccc43)c2)cc1 | -0.0422 | 0.717 | 0.0257 | 0.394 | 0.135 | 0.847 | 1.12 | -1.22 (inactive) | 0.156 | -0.253 | 1.38 | -0.979 (inactive) | -0.22 (inactive) | -0.378 (inactive) | 2.34 | 0.44 (inactive) | -0.181 | 0.467 | 0.869 | -0.157
